Measurements from PubChem BioAssay AID1159580 (chemical genetic matrix, 2015).
Hit rate of the full screen: of about 5,500 compounds, about 2,000 (36%) were called active. Another 18% or so got no clear call; they are omitted. No stated cut-off is given here; in the data, active means normalized growth mostly below about 0.91 (no sharp cut-off); inconclusive means no clear call, values can overlap the other calls; inactive means mostly above about 0.92. The list shows a part of the results.

Assay: chemical genetic growth profiling, strain panel (AID 1159580);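 further: tested at 20 µM; growth read once vehicle control cultures reached saturation at 30 °C; 1 = growth at the plate median or of vehicle wells; lower values mean less growth of the strain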
Conditions: S. cerevisiae deletion strains, growth OD

Measured: normalized growth

CC1=C(C)C(=O)C(CCCCC#CCCCC#CCO)=C(C)C1=O
inactive: locus YAL013W, strain DEP1, active compounds read low 0.995 | locus YAL040C, strain CLN3, active compounds read low 0.993 | locus YCL061C, strain MRC1 (second series), active compounds read low 1 | locus YDR363W, strain ESC2, active compounds read low 0.988 | locus YER002W, strain NOP16, active compounds read low 0.996 | locus YMR263W, strain SAP30, active compounds read low 1 | locus YNL128W, strain TEP1, active compounds read low 0.998 | locus YNL175C, strain NOP13, active compounds read low 1 | locus YNL197C, strain WHI3, active compounds read low 0.997 | locus YNL224C, strain SQS1, active compounds read low 0.984 | locus YOR083W, strain WHI5 (second series), active compounds read low 0.975

COc1ccc(Oc2ccc([N+](=O)[O-])cc2C(=O)O/N=C(/N)c2ccc(C(F)(F)F)cc2)cc1
inactive: locus YAR019C, strain CDC15, active compounds read low 1 | locus YBL105C, strain PKC1, active compounds read low 0.991 | locus YBR135W, strain CKS1, active compounds read low 0.991 | locus YBR136W, strain MEC1, active compounds read low 0.996 | locus YBR160W, strain CDC28, active compounds read low 0.997 | locus YDL017W, strain CDC7, active compounds read low 1 | locus YDL028C, strain MPS1, active compounds read low 1 | locus YDL101C, strain DUN1, active compounds read low 0.988 | locus YDL108W, strain KIN28, active compounds read low 0.99 | locus YDL132W, strain cdc53, active compounds read low 0.982 | locus YDL214C, strain PRR2, active compounds read low 1.01 | locus YDR052C, strain DBF4, active compounds read low 1 | locus YDR054C, strain cdc34, active compounds read low 0.99 | locus YDR226W, strain ADK1, active compounds read low 0.987 | locus YDR477W, strain SNF1, active compounds read low 0.999 | locus YER123W, strain YCK3, active compounds read low 0.983 | locus YER133W, strain GLC7, active compounds read low 1 | locus YFL009W, strain cdc4, active compounds read low 0.998 | locus YFL029C, strain CAK1, active compounds read low 1 | locus YFR003C, strain YPI1, active compounds read low 1.01 | locus YFR019W, strain FAB1, active compounds read low 1 | locus YFR028C, strain CDC14, active compounds read low 0.998 | locus YGR040W, strain KSS1, active compounds read low 1 | locus YGR052W, strain FMP48, active compounds read low 1.01 | locus YGR092W, strain DBF2, active compounds read low 1.03 | locus YHR030C, strain SLT2, active compounds read low 0.92 | locus YHR079C, strain IRE1, active compounds read low 1 | locus YHR082C, strain KSP1, active compounds read low 1.11 | locus YHR205W, strain SCH9, active compounds read low 0.991 | locus YIL147C, strain SLN1, active compounds read low 1 | locus YJL095W, strain BCK1, active compounds read low 1 | locus YJL128C, strain PBS2, active compounds read low 0.957 | locus YJL157C, strain FAR1, active compounds read low 1.02 | locus YJR016C, strain ILV3, active compounds read low 1 | locus YJR066W, strain TOR1 (second series), active compounds read low 0.964 | locus YJR066W, strain TOR1, active compounds read low 1.07 | locus YKL048C, strain ELM1, active compounds read low 0.995 | locus YKL067W, strain YNK1, active compounds read low 0.999 | locus YKL101W, strain HSL1, active compounds read low 0.998 | locus YKL193C, strain SDS22, active compounds read low 1 | locus YKL203C, strain TOR2, active compounds read low 1.03 | locus YLR113W, strain HOG1, active compounds read low 0.919 | locus YLR133W, strain CKI1, active compounds read low 1.01 | locus YLR403W, strain SFP1, active compounds read low 1.01 | locus YML070W, strain DAK1, active compounds read low 1.01 | locus YMR001C, strain CDC5, active compounds read low 1.01 | locus YMR205C, strain PFK2 (second series), active compounds read low 0.989 | locus YMR277W, strain FCP1, active compounds read low 1.01 | locus YNL006W, strain LST8, active compounds read low 1 | locus YNL020C, strain ARK1, active compounds read low 1.02 | locus YNL161W, strain CBK1, active compounds read low 0.994 | locus YNL183C, strain NPR1, active compounds read low 1.04 | locus YNL207W, strain RIO2, active compounds read low 1 | locus YNL222W, strain SSU72, active compounds read low 0.997 | locus YNL307C, strain MCK1 (second series), active compounds read low 1 | locus YOL078W, strain AVO1, active compounds read low 1 | locus YOL136C, strain PFK27, active compounds read low 1.01 | locus YOR061W, strain CKA2, active compounds read low 1.01 | locus YOR119C, strain RIO1, active compounds read low 1.06 | locus YOR231W, strain MKK1, active compounds read low 0.985 | locus YOR329C, strain SCD5, active compounds read low 1 | locus YPL031C, strain PHO85, active compounds read low 0.988 | locus YPL153C, strain RAD53, active compounds read low 0.995 | locus YPL204W, strain HRR25, active compounds read low 1.01 | locus YPL209C, strain IPL1, active compounds read low 1 | locus YPL256C, strain CLN2, active compounds read low 0.927 | locus YPR025C, strain CCL1, active compounds read low 0.999 | locus YPR106W, strain ISR1, active compounds read low 0.993 | locus YPR111W, strain DBF20, active compounds read low 0.986 | strain NNK1, active compounds read low 0.982 | strain TSCII, active compounds read low 1
